TRAIL sens C8: viability loss with TRAIL in NB7+C8 cells, primary screen, TRAIL sensitizer project, cell-based, ATPlite luminescence. inhibition (viability loss, TRAIL sensitization), % at 10 µM. hit rate 1% among 360,000. AID 624354, 2012;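 active = compounds causing at least 50% loss of cell viability in the single-dose screen, relative to plate controls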
SENP7 inh: SENP7 protease inhibitors, primary screen, biochemical, luminescence, uHTS | hit rate 1.5% among 330,000 | recombinant SENP7, Z-RLRGG-aminoluciferin luminescence, 40 min | Sentrin-specific protease 7 (Homo sapiens), Q9BQF6 | inhibition, % at 5 µM;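 active = inhibition above about 50% at the single test dose, limit read from the data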
Target sequence (Q9BQF6 706-1050 limits assumed): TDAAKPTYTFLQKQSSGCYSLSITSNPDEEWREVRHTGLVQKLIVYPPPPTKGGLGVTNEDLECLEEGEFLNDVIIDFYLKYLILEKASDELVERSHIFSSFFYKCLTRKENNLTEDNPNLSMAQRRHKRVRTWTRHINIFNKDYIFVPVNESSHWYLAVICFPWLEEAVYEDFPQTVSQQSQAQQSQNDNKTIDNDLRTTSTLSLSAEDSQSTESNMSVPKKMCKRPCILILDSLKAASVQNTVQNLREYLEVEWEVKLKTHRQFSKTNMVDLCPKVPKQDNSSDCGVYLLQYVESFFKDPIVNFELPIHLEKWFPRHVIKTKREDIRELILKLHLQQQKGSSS
SENP8 block-1: human SENP8 protease inhibitors, primary screen, biochemical, fluorescence, Nedd8 protein substrate, uHTS; recombinant SENP8; inhibition, % at 20 µM; hit rate 0.64% among 360,000; in the data active = inhibition mostly above about 40%, no sharp cut-off; inactive = mostly below about 27%
Target sequence (Q96LD8 whole entry, looked up): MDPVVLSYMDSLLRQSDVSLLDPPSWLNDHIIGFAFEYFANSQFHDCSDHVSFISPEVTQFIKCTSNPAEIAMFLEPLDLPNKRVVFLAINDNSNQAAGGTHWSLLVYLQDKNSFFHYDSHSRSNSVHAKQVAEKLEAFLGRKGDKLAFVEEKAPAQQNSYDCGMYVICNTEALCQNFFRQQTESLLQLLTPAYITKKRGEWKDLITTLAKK
SENP6 inh: SENP6 protease inhibitors, primary screen, biochemical, luminescence, uHTS | Sentrin-specific protease 6 (Homo sapiens), Q9GZR1 | inhibition, % at 10 µM | hit rate 1.8% among 330,000 | Recombinant SENP6 catalytic domain, aminoluciferin luminescence | AID 2599, 2010;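 active = inhibition above about 50% at the single tested dose, limit read from the data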
SENP8 block-2: SENP8 protease inhibitors, primary screen, biochemical, luminescence | AID 2540, 2010 | inhibition, % at 10 µM | hit rate 1.2% among 330,000 | purified SENP8, Z-RLRGG-aminoluciferin cleavage; in the data active = inhibition above about 50%
PPC-1+TRAIL kill: compounds killing PPC-1 cancer cells with TRAIL present, primary screen, TRAIL potentiator project, ATPLite luminescence, uHTS; hit rate 0.41% among 220,000; cell killing (% activity), % at 4 µM or 5 µM; PPC-1 cells + TRAIL, ATPLite viability luminescence; AID 1443, 2008;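 active = cell killing above 50% in the first pass at 4 µM, then a duplicate retest at 5 µM averaging 50% or more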
SENP8 confirm: SENP8 protease inhibitors, retest, confirmation, biochemical, luminescence, single concentration. shares compounds with SENP7 inh. Recombinant SENP8, Z-RLRGG-aminoluciferin luminescence, 60 min. inhibition, % at 12.5 µM. hit rate 40% among 6,200. AID 488912, 2010;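 active = mean inhibition across replicates above about 50%, limit read from the data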
SENP6 confirm: SENP6 protease inhibitors, confirmation, biochemical, luminescence, single concentration; shares compounds with SENP7 inh; AID 488915, 2010; inhibition, % at 12.5 µM; recombinant SENP6, Z-RLRGG-aminoluciferin luminescence; hit rate 58% among 6,200
SENP7 confirm: SENP7 protease inhibitors, retest, confirmation, biochemical, luminescence, single concentration | shares compounds with SENP7 inh | inhibition, % at 12.5 µM | hit rate 69% among 6,200 | recombinant SENP7, Z-RLRGG-aminoluciferin luminescence, 40 min
Casp3 SENP sel: caspase-3 protease inhibitors, confirmation, selectivity assay for SENP inhibitor project, biochemical, single concentration; inhibition, % at 12.5 µM; purified caspase-3, Z-DEVD-aminoluciferin luminescence, 60 min; AID 488918, 2010; shares compounds with SENP7 inh; hit rate 60% among 6,200;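 active = mean inhibition above about 50%, limit read from the data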
Luc interf: counter-screen for SENP inhibitors: luminescence interference; shares compounds with SENP7 inh; Pre-incubated SENP8/Z-RLRGG-aminoluciferin, luciferase luminescence interference; inhibition, % at 12.5 µM; hit rate 39% among 6,200; AID 488919;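 active = mean inhibition above about 50% when retested at one dose, limit read from the data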
Large screens that a line does not name were inactive (follow-up assays come after a bar, where shown). This is a sample that favours compounds with a hit; in the whole collection about 3% have one here.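 Rule for the calls, unless noted: active = mean inhibition above about 50% in the one-dose retest (limit read from the data); inactive = the rest.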

COc1ccc(C(=O)NCC(=O)OCC(=O)Nc2ncc(Cl)cc2Cl)cc1[N+](=O)[O-]	none (no result: PPC-1+TRAIL kill)
COc1ccc2[nH]c3c(=O)n(Cc4ccc(C(=O)N5CCC(C(N)=O)CC5)cc4)c(=S)[nH]c3c2c1	SENP7 inh 57, SENP6 inh 69, SENP8 block-2 67 | SENP8 confirm 73 | SENP6 confirm 72 | SENP7 confirm 87 | Casp3 SENP sel 68 | Luc interf inactive
CCC(=O)Oc1ccc(-c2cnc3ccccc3n2)cc1	SENP7 inh 93.7, SENP6 inh 94.2, SENP8 block-2 88.5 | SENP8 confirm inactive | SENP6 confirm 91.6 | SENP7 confirm 100.6 | Casp3 SENP sel 87.7 | Luc interf inactive
O=c1c2ccccc2sn1-c1ccc(F)cc1	SENP6 inh 82, SENP8 block-2 74 (no result: PPC-1+TRAIL kill) | SENP8 confirm 84 | SENP6 confirm 84 | SENP7 confirm 96 | Casp3 SENP sel 91 | Luc interf 84
CCc1ccc(N2C(=O)Nc3ccccc3C2(O)C(=O)N2CCN(c3ccccn3)CC2)cc1 (stereo not given)	none
Oc1ccc(NCc2ccccc2OCc2ccccc2F)cc1	SENP8 block-1 76, SENP6 inh 60 | SENP8 confirm inactive | SENP6 confirm inactive | SENP7 confirm inactive | Casp3 SENP sel inactive | Luc interf inactive
O=C(CCNC(=O)C1CCN(S(=O)(=O)c2ccc(F)cc2)CC1)NC1CC1	none (no result: PPC-1+TRAIL kill)
CCOc1ccc(Nc2ccc([N+](=O)[O-])c3nonc23)cc1	SENP6 inh 71, SENP8 block-2 65 (no result: PPC-1+TRAIL kill) | SENP8 confirm 64 | SENP6 confirm 60 | SENP7 confirm 84 | Casp3 SENP sel 61 | Luc interf 65
COc1ccc(OC)c(NC(=O)C2CCCN(S(C)(=O)=O)C2)c1 (stereo not given)	none (no result: PPC-1+TRAIL kill)
CCOC(=O)N1CCN(C(=O)CSCc2ccccc2Cl)CC1	none
CCOCCn1cnc2sc(C(=O)Nc3nc(C)c(C(=O)OCC)s3)c(C)c2c1=O	SENP7 inh 82.9, SENP6 inh 52.8, SENP8 block-2 79.3 (no result: TRAIL sens C8, SENP8 block-1) | SENP8 confirm inactive | SENP6 confirm inactive | SENP7 confirm inactive | Casp3 SENP sel inactive | Luc interf inactive
COc1ccc2[nH]c3c(c2c1)CCn1c-3nc2ccccc2c1=O	SENP7 inh 80 | SENP8 confirm inactive | SENP6 confirm inactive | SENP7 confirm inactive | Casp3 SENP sel inactive | Luc interf inactive
O=C(/C(C=Nc1ccc(F)cc1)=C(/O)c1ccco1)C(F)(F)F	SENP7 inh 79, SENP6 inh 77 | SENP8 confirm inactive | SENP6 confirm inactive | SENP7 confirm inactive | Casp3 SENP sel inactive | Luc interf inactive
O=C(Nc1ccc2ccccc2c1)c1cccc(F)c1	SENP7 inh 73.4, SENP8 block-2 60.3 | SENP8 confirm inactive | SENP6 confirm 58.8 | SENP7 confirm 87.1 | Casp3 SENP sel inactive | Luc interf inactive
CCCc1[nH]n(-c2ccc([N+](=O)[O-])cc2)c(=O)c1C=NCCN1CCNCC1	SENP7 inh 86.6, SENP6 inh 91.8, SENP8 block-2 83.6 (no result: TRAIL sens C8, SENP8 block-1) | SENP8 confirm 77.6 | SENP6 confirm 50.0 | SENP7 confirm 57.2 | Casp3 SENP sel 85.4 | Luc interf 69.2
CC(=O)Nc1nc2ccccc2[nH]1	none
COc1ccc(C(=O)Nc2ccc3ccccc3c2)cc1	TRAIL sens C8 68.5, SENP7 inh 96.2, SENP6 inh 87.9, SENP8 block-2 85.7 (no result: PPC-1+TRAIL kill) | SENP8 confirm inactive | SENP6 confirm 83.9 | SENP7 confirm 99.5 | Casp3 SENP sel 80.4 | Luc interf inactive
COc1ccc(CN2C(=O)Cc3c2nc(N)c2c(N)nc(N4CCOCC4)c(C#N)c32)cc1	SENP6 inh 65.6 | SENP8 confirm inactive | SENP6 confirm inactive | SENP7 confirm inactive | Casp3 SENP sel inactive | Luc interf inactive
COc1ccc(-c2csc(Nc3cccc(C)n3)n2)cc1	SENP7 inh 81.2, SENP6 inh 90.4, SENP8 block-2 87.7 (no result: PPC-1+TRAIL kill) | SENP8 confirm inactive | SENP6 confirm 81.1 | SENP7 confirm 96.3 | Casp3 SENP sel 53.7 | Luc interf inactive
C#CCOCCOCCOCCNc1nc(N2CCN(C(=O)CCCCCCCCCCNC(=O)Cn3cc(CCCCCN)nn3)CC2)nc(N2CCN(C(=O)CCCCCCCCCCNC(=O)[C@H](CO)n3cc(CCCCCN)nn3)CC2)n1	none (no result: PPC-1+TRAIL kill)
COc1ccc(-c2nc3c(Cl)cc(C(F)(F)F)cn3c2Cc2ccsc2)cc1OC	none (no result: SENP7 inh, SENP6 inh, SENP8 block-2, PPC-1+TRAIL kill)
O=C1NC(=O)C(Cc2c[nH]c3ccccc23)N1 (stereo not given)	none (no result: PPC-1+TRAIL kill)
C/C(=N/N=C/c1ccc(N(C)C)cc1)c1ccccc1	TRAIL sens C8 55.9, SENP7 inh 101.2, SENP6 inh 96.8, SENP8 block-2 97.7 | SENP8 confirm inactive | SENP6 confirm 80.3 | SENP7 confirm 101.2 | Casp3 SENP sel 67.2 | Luc interf inactive
O=C(NCc1ccco1)c1cc([N+](=O)[O-])ccc1N1CCOCC1	SENP6 inh 95 | SENP8 confirm inactive | SENP6 confirm inactive | SENP7 confirm inactive | Casp3 SENP sel inactive | Luc interf inactive
COc1ccc(Nc2ccc(Nc3ccc(OC)cc3)nn2)cc1	none
N#C/C(=C(/O)c1cccc(F)c1)c1nc2ccccc2s1	SENP7 inh 56.2, SENP6 inh 91.1, SENP8 block-2 76.8 | SENP8 confirm 57.9 | SENP6 confirm 58.8 | SENP7 confirm 71.7 | Casp3 SENP sel 76.9 | Luc interf inactive
CCc1ccc([C@@H]2CC(=O)[C@@H]3CN(S(=O)(=O)c4ccccc4)[C@H](c4ccc(OC)cc4)C[C@@H]3N2S(=O)(=O)c2ccc(C)cc2)cc1	none (no result: SENP7 inh, SENP6 inh, SENP8 block-2, PPC-1+TRAIL kill)
Cc1ccc(S(=O)(=O)NC(=O)COc2ccccc2C)c(C)c1	none (no result: PPC-1+TRAIL kill)
CCc1nc2ccccc2c(C(=O)OCC(=O)Nc2ccc(S(=O)(=O)N3CCOCC3)cc2)c1C	none
Cc1cccc(-c2nnc(-c3ccc(N)cc3)o2)c1	SENP7 inh 53 | SENP8 confirm inactive | SENP6 confirm 65 | SENP7 confirm 88 | Casp3 SENP sel 63 | Luc interf inactive
O=C(/C=C/c1ccccc1F)c1cccc([N+](=O)[O-])c1	none
